The source of these data is paper PMC4336329 (PLoS ONE, 2015).

Out of some 310,000 compounds screened, about 2,200 (0.71%) showed an effect of 50% or more. The effect is printed as a negative number. Only a selection was taken, and strong results are over-represented in it overall.

For the experiment, the target named is human ether-à-go-go-related gene (hERG) potassium channel (human, UniProt Q12809). Put plainly: primary screen, population patch clamp on CHO cells stably expressing hERG; higher = less effect of the substance.
Chain of human ether-à-go-go-related gene (hERG) potassium channel (Q12809 whole entry, looked up): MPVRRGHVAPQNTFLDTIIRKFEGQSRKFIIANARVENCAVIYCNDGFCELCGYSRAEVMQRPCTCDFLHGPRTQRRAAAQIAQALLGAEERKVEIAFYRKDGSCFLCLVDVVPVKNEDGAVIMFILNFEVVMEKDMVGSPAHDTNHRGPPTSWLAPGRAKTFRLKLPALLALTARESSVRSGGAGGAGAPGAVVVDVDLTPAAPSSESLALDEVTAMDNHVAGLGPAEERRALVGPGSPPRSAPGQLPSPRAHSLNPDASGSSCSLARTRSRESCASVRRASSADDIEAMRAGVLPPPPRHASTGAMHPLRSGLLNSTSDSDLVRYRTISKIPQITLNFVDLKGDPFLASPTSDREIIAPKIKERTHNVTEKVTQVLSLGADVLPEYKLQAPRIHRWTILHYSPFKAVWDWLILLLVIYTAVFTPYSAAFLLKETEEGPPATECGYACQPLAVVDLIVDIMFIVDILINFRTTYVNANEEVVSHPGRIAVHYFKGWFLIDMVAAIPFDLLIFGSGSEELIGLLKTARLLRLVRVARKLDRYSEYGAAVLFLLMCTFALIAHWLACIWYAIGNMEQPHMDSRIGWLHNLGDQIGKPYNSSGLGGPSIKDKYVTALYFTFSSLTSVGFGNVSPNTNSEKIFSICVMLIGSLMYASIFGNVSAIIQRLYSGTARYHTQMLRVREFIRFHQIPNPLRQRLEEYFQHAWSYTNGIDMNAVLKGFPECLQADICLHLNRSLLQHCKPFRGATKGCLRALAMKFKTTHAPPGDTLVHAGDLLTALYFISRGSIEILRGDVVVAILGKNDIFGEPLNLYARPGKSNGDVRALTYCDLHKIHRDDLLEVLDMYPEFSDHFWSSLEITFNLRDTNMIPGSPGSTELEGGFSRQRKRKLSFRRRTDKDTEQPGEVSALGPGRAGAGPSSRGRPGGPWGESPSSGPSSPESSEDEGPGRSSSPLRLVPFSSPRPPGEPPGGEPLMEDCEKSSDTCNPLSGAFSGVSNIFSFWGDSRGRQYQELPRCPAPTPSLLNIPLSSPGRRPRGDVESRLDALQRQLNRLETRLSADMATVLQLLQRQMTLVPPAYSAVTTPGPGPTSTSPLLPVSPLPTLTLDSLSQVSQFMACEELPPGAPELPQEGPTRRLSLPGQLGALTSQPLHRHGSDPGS
For `Br.CCCCCCCCn1c2c(c(=N)c3c1CCC3)CCCC2`, the “hERG current change (%, negative = inhibition) at 1uM” value was -84.6%.
With `COc1cccc(CNS(=O)(=O)c2c(C(=O)N3CCCCCC3)c(C)n(C)c2C)c1`, the “hERG current change (%, negative = inhibition) at 1uM” value turned out to be 7.52%.
Under `CCOc1ccc(/C(O)=C2/C(=O)C(=O)N(CCCN3CCOCC3)C2c2ccc(F)cc2)cc1C` (centres unmarked) stands 16.5%.
On to `O=C(/C=C/c1ccc(S(=O)(=O)NCc2ccco2)cc1)N1CCN(c2ccccc2)CC1`, for which the “hERG current change (%, negative = inhibition) at 1uM” value is on record as 5.15%.
Consider `CCOC(=O)N1CCC(NC(=O)c2cc(-c3ccc(F)cc3)[nH]c2C)CC1`, for which the “hERG current change (%, negative = inhibition) at 1uM” value is given as 11.6%.
Take `Cn1cc(-c2nnnn2-c2ccc(Cl)cc2)c(=O)c2ccccc21`: the “hERG current change (%, negative = inhibition) at 1uM” value is listed as -66.3%.
In the case of `O=C(CN1CCN(C(=O)c2ccco2)CC1)Nc1ccc(Br)cc1`, the “hERG current change (%, negative = inhibition) at 1uM” value was found to be 10.5%.
With `CC(=O)c1cccc(NC(=O)C2CCN(S(C)(=O)=O)CC2)c1`, the “hERG current change (%, negative = inhibition) at 1uM” value was found to be 10.7%.
Take `CN1CCNC(=O)C1CC(=O)N1CC=C(c2ccc(F)cc2)CC1` (centres unmarked): the “hERG current change (%, negative = inhibition) at 1uM” value is recorded as 16.2%.
Under `O=C(O)C(=O)O.c1ccc(-c2ccccc2OCCCCN2CCCCCC2)cc1` stands -48.2%; under `CCCNC(=O)c1ccc(N2CC3CC(C2)c2cccc(=O)n2C3)c(NC(=O)Nc2ccc(CC)cc2)c1` (centres unmarked), -56.1%; under `CCCOc1ccc(C2=CSC3=NCCN23)cc1[N+](=O)[O-]`, -68.4%.
Under `COc1cc(S(=O)(=O)N(Cc2cccnc2)Cc2ccco2)ccc1-n1cnnn1` stands -10.7%; under `O=c1cc(CS(=O)(=O)c2ccccc2)nc(-c2ccncc2)[nH]1`, 11.3%.
The value for `OCCC1CN(Cc2cccc3nccnc23)CCN1Cc1ccc(F)cc1` (centres unmarked) was -7.96%; that for `Cc1ccc(C(=O)c2c3ccc(C(F)(F)F)cc3[n+]([O-])n2CCC(N)=O)cc1` was -28.8%.
For the compound `COc1ccc(/C=C(/NC(=O)c2ccccc2)C(=O)N2CCCCC2)cc1`, the “hERG current change (%, negative = inhibition) at 1uM” value came to 6.93%.
Under `Cc1ccc(C)c2c(SC(C)C(=O)NCc3ccco3)nc(-c3ccccc3)nc12` (centres unmarked) stands -71.2%; under `C=CCn1c(SCC(=O)N2CCc3ccccc3C2)nc2sc(CC)cc2c1=O`, 10.8%.
The value for `Cc1cccn2c(=O)c3cc(C(=O)NCCN4CCOCC4)n(C)c3nc12` was 9.82%.
For `CC(NC(=O)CSc1nc2ccccc2c(=O)n1CCCO)c1ccccc1` (centres unmarked), the “hERG current change (%, negative = inhibition) at 1uM” value is reported as -0.931%.
Under `Cc1oc(-c2ccccc2F)nc1CN1CCC(C(=O)NCCC2=CCCCC2)CC1` stands -51.1%; under `O=S(=O)(CC(CN1CCCCC1)N1CCCCC1)c1ccccc1` (centres unmarked), 6.73%.
Turning to `COc1ccc(N2CCN(Cc3nc(N)nc(Nc4ccccc4OC)n3)CC2)cc1`, the “hERG current change (%, negative = inhibition) at 1uM” value amounted to -14.5%.
Under `OCCC1CN(Cc2cccn2-c2cccnc2)CCN1Cc1ccccc1` (centres unmarked) stands -7.57%; under `O=C(CCCC(=O)NCC1CCCO1)NCC1CCCO1` (centres unmarked), 3.68%; under `O=C(/C=C/c1ccccc1)N(c1ccccn1)C1CCCCC1`, 3.14%.
For the compound `CCCCN(C)Cc1c(C)[nH]c2ccccc2c1=O`, the “hERG current change (%, negative = inhibition) at 1uM” value was -8.8%.
Consider `Cc1nc2cc3nc(C)sc3cc2s1`, for which the “hERG current change (%, negative = inhibition) at 1uM” value is 3.19%.
Regarding `CCOC(=O)C(C)Sc1nnc(Cn2c(=O)sc3ccccc32)n1-c1ccccc1` (centres unmarked), the “hERG current change (%, negative = inhibition) at 1uM” value was found to be 4.98%.
Under `O=C(CN(Cc1ccccc1Cl)C(=O)CN1C(=O)CSc2ccccc21)NC1CC1` stands -30.7%; under `N#Cc1cnn2c(-c3cccc(C(F)(F)F)c3)ccnc12`, 1.86%.
As to `COc1ccc(C)cc1S(=O)(=O)N(CC(=O)N1CCCC1)c1ccccc1`, the “hERG current change (%, negative = inhibition) at 1uM” value is reported as 4.54%.
Take `Cc1cccc(C(=O)Nc2ccccc2SCC2CSc3nc4ccccc4c(=O)n32)c1` (centres unmarked): the “hERG current change (%, negative = inhibition) at 1uM” value was -66.5%.
Under `COc1ccc(CN2CCC(N3CC(C)OC(C)C3)CC2)c(OC)c1OC.O=C(O)C(=O)O` (centres unmarked) stands 2.62%; under `O=C(CN1CCN(c2ccc(O)cc2)CC1)Nc1ccc(SC(F)F)cc1`, -78.4%.
As to `Cc1ccc(NC(=S)NC(=O)CC2CC(C)(C)OC2=O)cc1` (centres unmarked), the “hERG current change (%, negative = inhibition) at 1uM” value worked out at 8.78%.
Regarding `CC(C)Oc1cccc(C(=O)C2CCCN(Cc3cccn3-c3ccccn3)C2)c1` (centres unmarked), the “hERG current change (%, negative = inhibition) at 1uM” value is reported as -81.7%.
With `CCC(NS(=O)(=O)c1ccc(C)cc1)C(=O)N1CCOCCOCCOCC1` (centres unmarked), the “hERG current change (%, negative = inhibition) at 1uM” value stood at 20.3%.
On to `CCC(C)N(C(=O)COC(=O)c1nc2nc(C)cc(C)n2n1)C1CCS(=O)(=O)C1` (centres unmarked), for which the “hERG current change (%, negative = inhibition) at 1uM” value was 21.2%.
For the compound `COc1ccc(NC(=O)CN2CCCCC2)cc1.O=C(O)C(=O)O`, the “hERG current change (%, negative = inhibition) at 1uM” value is on record as 10.6%.
Regarding `CN(C)S(=O)(=O)N1CCN(c2ccc([N+](=O)[O-])cc2)CC1`, the “hERG current change (%, negative = inhibition) at 1uM” value is recorded as -60.5%.
In the case of `Cc1cccc2sc(N(CCCN(C)C)C(=O)c3nc4ccccc4s3)nc12.Cl`, the “hERG current change (%, negative = inhibition) at 1uM” value came to 3.73%.
For the compound `CCCOc1cccc(C(=O)NCCNC(=O)c2ccco2)c1`, the “hERG current change (%, negative = inhibition) at 1uM” value is given as 18.6%.
